# Measured values reported in PubChem BioAssay (NCI).
# The panel holds about 79,000 compounds, 15% with a hit somewhere; the sample as a whole holds those more often. Activity calls are given as the source filed them. Cut-off read from the data, not from the text of the source: active = growth inhibition above about 70%; inactive = the rest.
# Experiment: NCI Yeast Anticancer Drug Screen. Data for the mlh1 rad18 strain (AID 175)
# Conditions: S. cerevisiae mlh1 rad18 strain growth inhibition; at 50.0 µM (retest, dose inferred, filed as 5.0); stronger effect = higher value
# Method in brief: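 Vehicle-treated cultures served as the reference for growth inhibition in a yeast strain carrying DNA damage repair alterations exposed to each compound.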
row,SMILES,growth inhibition
1,O=C1c2ccc3ccccc3c2CCC1[n+]1ccc2ccccc2c1 (stereo unspecified),85% (active)
2,Cc1cc(NC(=S)SCc2ccc(Cl)cc2)c([N+](=O)[O-])cc1C,96% (active)
3,N#CC(O)C(Br)(Br)Br (stereo unspecified),72% (active)
4,C[CH2][Ge]([CH2]C)[CH2]C.C[CH2][Ge]([Cl])[CH2]C.C[CH2][Ge][CH2]C,95% (active)
5,COC1C(=[N+]=[N-])C(=O)NC(=O)N1C1OC(COC(c2ccccc2)(c2ccccc2)c2ccccc2)C(O)C1O (stereo unspecified),15% (inactive)
6,CC(=O)Oc1ccc(C)c(C(C)C(Cl)(Cl)Cl)c1 (stereo unspecified),27% (inactive)
7,OC(c1ccccc1)c1cccc(Br)c1 (stereo unspecified),77% (active)
8,CC/C(=C1\C=CC(=O)S1)C(CC)c1ccc(OC(C)=O)cc1 (stereo unspecified),99% (active)
9,COc1ccc(/C=C2/C(=O)NC3SC=C(c4cccc([N+](=O)[O-])c4)N23)cc1 (stereo unspecified),23% (inactive)
10,O=C1O/C(=C2\OC(=O)c3ccccc32)c2ccccc21,-1% (inactive)
11,Clc1ncccc1-n1cccc1/C=N\N=C/c1cccn1-c1cccnc1Cl,99% (active)
12,Clc1nc2cc3nc(Cl)c(Cl)nc3cc2nc1Cl,91% (active)
13,CC(=O)c1c2c(cc3c1CC1(Cc4cc5c(cc4C1)C(=O)CCC5)C3)CCCC2 (stereo unspecified),29% (inactive)
14,CCCCOS(=O)(=O)c1ccc(C)cc1,-4% (inactive)
15,C[N+]1(c2ccccc2)C=C(c2ccccc2)SC1=S (stereo unspecified),75% (active)
16,COc1ccc(/C=N/N=c2\[nH][nH]/c(=N\N=C\c3ccc(OC)c4ccccc34)c3ccccc23)c2ccccc12,85% (active)
17,CCCCCCCCCCCCCCCCN,98% (active)
18,CCCCCCCCCCCC[S+](C)C,76% (active)
19,CP(=O)(c1ccccc1)c1ccccc1,-25% (inactive)
20,CCCCCCCCCCCC(=O)OC/C=C/COC(=O)c1ccccc1,46% (inactive)
21,O=C(O)CCC(O)=C1S(=O)(=O)OCCOS1(=O)=O,-28% (inactive)
22,CCOC(=O)C1SC(=Nc2cccc(Cl)c2C)N=C1C (stereo unspecified),91% (active)

# Same assay, conditions: S. cerevisiae mlh1 rad18 strain growth inhibition; at 50.0 µM; stronger effect = higher value
row,SMILES,growth inhibition
1,CC(=O)NNc1nc(C)c(C(=O)NNC(=O)C(=O)Nc2c(C)cccc2C(C)C)s1,44.1% (inactive)
2,COc1cc(C2CC(=O)c3ccccc3O2)ccc1O (stereo unspecified),89.5% (active)
3,CCC1CCC2C3CC=C4CC(OC(C)=O)C(N)CC4(C)C3CCC12C (stereo unspecified),91.8% (active)
4,COc1ccccc1C1c2cc3c(cc2OC(N2CCOCC2)C1C)OCO3 (stereo unspecified),59.5% (inactive)
5,O=C1C=C/C(=C(/c2ccc(O)c(O)c2)c2ccccc2S(=O)(=O)O)C=C1O,1.75% (inactive)
6,N#CSC#Cc1ccc(C#CSC#N)cc1,89.2% (active)
7,Cc1c2ccccc2c(CCl)c2ccc3ccccc3c12,96.8% (active)
8,Oc1ccc(C(=C(Br)c2ccccc2)c2ccc(O)cc2)cc1,85.3% (active)
9,Clc1ccc(/C=N/Nc2c3ccccc3nc3ccccc23)c(Cl)c1,85.4% (active)
10,CCCC#CCCOC(=O)c1cc([N+](=O)[O-])cc([N+](=O)[O-])c1,98.5% (active)
11,CCOc1ccc2c(c1)n([O-])c1ccccc1[n+]2=O,99.1% (active)
12,COc1ccc(/C(Cl)=C(\c2ccc(OCCN(C)C)cc2)c2ccc(OC(=O)C(C)(C)C)cc2)cc1,90% (active)
13,CCCCCCCCCCCCCCCCSC(=NC)NC,98.7% (active)
14,N#Cc1ccc(Oc2nc3ccccc3nc2-c2ccccc2)cc1,53.5% (inactive)
15,Cc1ccc2c(c1)nc1n2C(N)=Nc2ccccc2S1,57.2% (inactive)
16,COc1cc(NCc2ccc3nc(-c4ccccc4)c(N)nc3c2)cc(OC)c1OC,70.3% (active)
17,O=C(OCCC1CCCCC1)c1cc([N+](=O)[O-])cc([N+](=O)[O-])c1,89.8% (active)
18,O=C1c2ccc3ccccc3c2CCC1[n+]1ccc2ccccc2c1 (stereo unspecified),69.5% (inactive)
19,Cc1cc(NC(=S)SCc2ccc(Cl)cc2)c([N+](=O)[O-])cc1C,97.2% (active)
20,N#CC(O)C(Br)(Br)Br (stereo unspecified),86% (active)

row,SMILES,growth inhibition
1,C[CH2][Ge]([CH2]C)[CH2]C.C[CH2][Ge]([Cl])[CH2]C.C[CH2][Ge][CH2]C,98.2% (active)
2,COC1C(=[N+]=[N-])C(=O)NC(=O)N1C1OC(COC(c2ccccc2)(c2ccccc2)c2ccccc2)C(O)C1O (stereo unspecified),66.6% (inactive)
3,CC(=O)Oc1ccc(C)c(C(C)C(Cl)(Cl)Cl)c1 (stereo unspecified),81.2% (active)
4,OC(c1ccccc1)c1cccc(Br)c1 (stereo unspecified),87.2% (active)
5,CC/C(=C1\C=CC(=O)S1)C(CC)c1ccc(OC(C)=O)cc1 (stereo unspecified),99.3% (active)
6,COc1ccc(/C=C2/C(=O)NC3SC=C(c4cccc([N+](=O)[O-])c4)N23)cc1 (stereo unspecified),29.7% (inactive)
7,O=C1O/C(=C2\OC(=O)c3ccccc32)c2ccccc21,-18.1% (inactive)
8,Clc1ncccc1-n1cccc1/C=N\N=C/c1cccn1-c1cccnc1Cl,21.7% (inactive)
9,Clc1nc2cc3nc(Cl)c(Cl)nc3cc2nc1Cl,-1.2% (inactive)
10,CC(=O)c1c2c(cc3c1CC1(Cc4cc5c(cc4C1)C(=O)CCC5)C3)CCCC2 (stereo unspecified),13.8% (inactive)
11,CCCCOS(=O)(=O)c1ccc(C)cc1,-3.55% (inactive)
12,C[N+]1(c2ccccc2)C=C(c2ccccc2)SC1=S (stereo unspecified),74.8% (active)
13,COc1ccc(/C=N/N=c2\[nH][nH]/c(=N\N=C\c3ccc(OC)c4ccccc34)c3ccccc23)c2ccccc12,65% (inactive)
14,CCCCCCCCCCCCCCCCN,98.7% (active)
15,CCCCCCCCCCCC[S+](C)C,6.8% (inactive)
16,CP(=O)(c1ccccc1)c1ccccc1,41.8% (inactive)
17,CCCCCCCCCCCC(=O)OC/C=C/COC(=O)c1ccccc1,5.35% (inactive)
18,O=C(O)CCC(O)=C1S(=O)(=O)OCCOS1(=O)=O,8.3% (inactive)
19,CCOC(=O)C1SC(=Nc2cccc(Cl)c2C)N=C1C (stereo unspecified),86.2% (active)
